Experiment [1] can be described thus: HepG2 liver cancer cell viability effects, profiling panel, resazurin fluorescence, 24 h, PK04 Diversity Set (AID 1172). Note: test concentration not given here. The following applies: higher = more signal. A general note: Resazurin is reduced to fluorescent resorufin, in cell work by metabolically active cells.
Experiment [2] in a line: basal S. cerevisiae growth modulation, no modifier, primary screen, OD600, strain BY4716, 24 h, basal condition (AID 1173). The following applies: OD600, 24 h, higher = more signal, called active from +8 up or from −8 down.
Experiment [3] in a line: MM1S myeloma cell viability, profiling panel, resazurin fluorescence, basal, 24 h, PK04 Diversity Set (AID 1174). Note: test concentration not given here. The conditions noted are these: higher = more signal, called active from +8 up or from −8 down.
For experiment [4], the target named is Dihydroorotate dehydrogenase (quinone), mitochondrial (Plasmodium falciparum (isolate 3D7)) (UniProt Q08210). As to the kind of experiment: PfDHODH enzyme inhibitors, primary screen, biochemical, C-terminal His tag, absorbance 600 nm (AID 1175).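 Note: recombinant parasite enzyme with a five histidine tag at its C terminus; test concentration not given here.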 The following applies: DCIP absorbance 600 nm, higher = more signal, called active from +8 up or from −8 down.
Chain of Dihydroorotate dehydrogenase (quinone), mitochondrial (Plasmodium falciparum (isolate 3D7)) (Q08210 whole entry, looked up): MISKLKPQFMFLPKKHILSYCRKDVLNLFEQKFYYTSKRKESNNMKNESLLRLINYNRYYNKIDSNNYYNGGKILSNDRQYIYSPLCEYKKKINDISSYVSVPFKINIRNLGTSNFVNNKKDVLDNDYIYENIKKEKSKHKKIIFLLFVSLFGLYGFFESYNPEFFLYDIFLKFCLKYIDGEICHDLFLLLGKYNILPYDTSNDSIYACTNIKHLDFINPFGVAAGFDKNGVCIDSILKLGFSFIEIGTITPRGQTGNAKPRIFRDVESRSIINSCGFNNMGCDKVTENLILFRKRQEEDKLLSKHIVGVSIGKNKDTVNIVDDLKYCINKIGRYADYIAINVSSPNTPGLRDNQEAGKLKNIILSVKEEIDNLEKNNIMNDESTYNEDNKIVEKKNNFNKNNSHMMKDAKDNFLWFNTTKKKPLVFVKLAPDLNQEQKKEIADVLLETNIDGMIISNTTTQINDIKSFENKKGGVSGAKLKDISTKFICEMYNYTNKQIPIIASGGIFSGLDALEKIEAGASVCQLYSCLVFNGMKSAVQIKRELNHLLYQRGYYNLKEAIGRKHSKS
Experiment [5] in a line: P. aeruginosa biofilm formation inhibitors, primary screen, strain PAO1, LB-PBS medium, absorbance 600 nm (AID 1176). Note: test concentration not given here. The conditions noted are these: P. aeruginosa PAO1 growth/biofilm, A600, 12 h; higher = more signal.
Experiment [6] can be described thus: S. cerevisiae RM11-1a growth modifiers, primary screen, strain RM11-1a, OD600, basal, 24 h (AID 1177).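 Note: cultures grown under basal conditions with no added stressor; test concentration not given here.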 The conditions noted are these: OD600, 24 h, higher = more signal, called active from +8 up or from −8 down.
The nature of experiment [7]: E. coli acrAB mutant growth effects, primary screen, E. coli filamentation inducers, strain DRC39, OD650, 24 h (AID 1178).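 Note: growth measured as culture turbidity by optical density at 650 nm; test concentration not given here.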 The following applies: higher = more signal, called active from +8 up or from −8 down.
The nature of experiment [8]: E. coli acrAB mutant growth effects, primary screen, E. coli filamentation inducers, strain DRC39, OD650, 48 h (AID 1179).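 Note: screen aims at cell division blockers that make cells filament.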 The following applies: E. coli DRC39 delta-acrAB growth, higher = more signal, called active from +8 up or from −8 down.
Experiment [9] can be described thus: RPMI8226 myeloma cell viability, profiling panel, resazurin fluorescence, basal, 24 h, PK04 Diversity Set (AID 1180).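 Note: RPMI8826 multiple myeloma cell line at 5000 cells per well; test concentration not given here.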 The conditions noted are these: higher = more signal.
The target of experiment [10] is E3 ubiquitin-protein ligase XIAP (Homo sapiens) (UniProt P98170). Put plainly: XIAP binders, primary screen, biophysical, small-molecule microarray, fluorescence 635 nm (AID 1181).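 Note: score merges 667 nm emission and signal to noise over triplicate slides.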 The conditions noted are these: small-molecule microarray binding, higher = more signal.
Chain of E3 ubiquitin-protein ligase XIAP (Homo sapiens) (P98170 whole entry, looked up): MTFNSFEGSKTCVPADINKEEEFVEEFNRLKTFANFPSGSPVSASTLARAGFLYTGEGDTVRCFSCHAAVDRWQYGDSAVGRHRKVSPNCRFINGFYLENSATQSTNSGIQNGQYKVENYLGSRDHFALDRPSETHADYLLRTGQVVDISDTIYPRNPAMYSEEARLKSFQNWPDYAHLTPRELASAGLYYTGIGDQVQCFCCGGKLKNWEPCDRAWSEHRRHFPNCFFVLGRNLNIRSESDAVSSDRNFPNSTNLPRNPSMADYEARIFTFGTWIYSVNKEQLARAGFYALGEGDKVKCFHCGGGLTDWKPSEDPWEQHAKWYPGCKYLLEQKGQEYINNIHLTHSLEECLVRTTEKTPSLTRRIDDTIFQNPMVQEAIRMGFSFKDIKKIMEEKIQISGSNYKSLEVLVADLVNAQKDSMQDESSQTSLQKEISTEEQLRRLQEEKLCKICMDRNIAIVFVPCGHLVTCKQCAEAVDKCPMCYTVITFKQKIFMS

Calls of active or inactive are those of the source. Unless noted, the rule behind the calls is not given here.

Among the data in PubChem BioAssay are z-score and composite z-score values, retold here.

Consider `CCCC=C(CCC)[C@@H](NC(=O)c1ccc(C(F)(F)F)cc1)c1ccc(C(F)(F)F)cc1`, for which the z-score is 0.706 in experiment [1]; 2.01 (inactive) in experiment [2]; 0.126 (inactive) in [3]; 0.219 (inactive) in [5]; 2.66 (inactive) in experiment [6]; -0.101 (inactive) in [7]. The z-score is 0.0205 (inactive) in [8] and -1.9 in experiment [9]. Besides, the composite z-score in experiment [4] was 0.256 (inactive); in experiment [10], 1.11.
Take `O=C1C2C=CC(C(O)c3ccc([N+](=O)[O-])cc3)N(Nc3ccccc3F)C2C(=O)N1c1ccccc1` (stereo not given): the z-score in [1] is -0.54; in experiment [2], -1.45 (inactive); in experiment [3], -0.348 (inactive); in [5] it was 1.19 (inactive); in experiment [6], 0.646 (inactive); in experiment [7], -0.892 (inactive). The z-score in experiment [8] was -0.591 (inactive); in experiment [9], -0.608. Also, the composite z-score in experiment [4] was 0.15 (inactive); in experiment [10], 0.0049.
Turning to `C=CCC(OC(C)=O)[C@@H]1[C@@H](N(Cc2cc3ccccc3o2)C(=O)c2cccc3ccccc23)c2cc(OCCCO)ccc2N1C(=O)c1ccc2ccccc2n1` (stereo not given in full), the z-score was -1.01 in experiment [1]; -0.711 (inactive) in experiment [2]; -0.367 (inactive) in experiment [3]; 0.256 (inactive) in experiment [5]; 0.202 (inactive) in [6]; 0.935 (inactive) in experiment [7]. Moreover, the figures for the z-score in experiment [8] and in experiment [9] were 0.207 (inactive) and -0.544, respectively. The composite z-score was 0.364 (inactive) in experiment [4] and -0.393 in experiment [10].
With `CC(C)(C)OC(=O)CC[C@@]1(C(=O)NCCN2CCOCC2)N=C(c2ccc(OCCCO)cc2)O[C@@H]1c1ccccc1CN=[N+]=[N-]`, the z-score in experiment [1] is 0.535; in [2] it was -0.51 (inactive); in experiment [3], -0.743 (inactive); in experiment [5], -0.0988 (inactive); in [6], -0.922 (inactive); in [7] it was -0.407 (inactive). The z-score in experiment [8] is -0.721 (inactive); in experiment [9], -0.28. Further, the values for the composite z-score in [4] and in experiment [10] were -0.918 (inactive) and -0.0559, respectively.
For `CC(C)C[C@@H]1NC(=O)[C@@H]2C[C@H](C(=O)NCCCCCCNC(=O)CS)[C@H](c3cccc(OCCO)c3)N2C1=O`, the z-score in experiment [1] was -0.889; in experiment [2] it was 1.05 (inactive); in experiment [3], -1.1 (inactive); in experiment [5], 0.863 (inactive); in [6], 1.11 (inactive); in experiment [7], -0.379 (inactive). Also, the z-score in experiment [8] is -0.881 (inactive); in experiment [9], -0.458. For the same compound, the values for the composite z-score in experiment [4] and in experiment [10] were 0.283 (inactive) and -0.122, respectively.
As for `CCCc1cc2c(n1CCc1ccc(Cl)cc1)C(C)C1CN(C(=O)c3ccccc3)C(C)(C(=O)OC)C21` (stereo not given), the z-score in experiment [1] was -1.19; in experiment [2], 0.736 (inactive); in [3], -2.85 (inactive); in [5], 0.659 (inactive); in [6] it was 1.09 (inactive); in experiment [7] it was -1.34 (inactive). Moreover, the z-score was -1.33 (inactive) in [8] and -1.98 in [9]. The composite z-score was -0.823 (inactive) in experiment [4] and 0.527 in experiment [10].
As for `COC(=O)[C@@]1(Cc2ccccc2)[C@H]2c3cc(C(=O)N(C)C)n(Cc4ccc(S(C)(=O)=O)cc4)c3C[C@H]2CN1C(=O)c1ccccc1`, the z-score in experiment [1] was -1.17; in experiment [2] it was 1.33 (inactive); in experiment [3] it was -2.74 (inactive); in [5], 1.47 (inactive); in [6] it was 0.879 (inactive); in [7], -1.1 (inactive). For the same compound, the z-score in experiment [8] is -1.28 (inactive); in experiment [9] it was -0.668. Further, the composite z-score in [4] was -0.316 (inactive); in experiment [10], 0.291.
With `CC(C)N1C(=O)c2ccccc2[C@](C)(C(=O)NCC(F)(F)F)[C@@H]1c1ccc(CO)cc1`, the z-score is -0.116 in [1]; -1.3 (inactive) in experiment [2]; 0.117 (inactive) in experiment [3]; -0.618 (inactive) in [5]; -0.613 (inactive) in experiment [6]; 0.558 (inactive) in experiment [7]. Moreover, the figures for the z-score in experiment [8] and in experiment [9] were -0.0513 (inactive) and 1.45, respectively. Also, the composite z-score in [4] is -0.172 (inactive); in experiment [10] it was -0.0195.
With `C=CC[C@@]1(C(=O)N(C)C)N=C(c2ccc(OCCCO)cc2)O[C@@H]1c1ccccc1CN=[N+]=[N-]`, the z-score in experiment [1] was -0.0494; in experiment [2], -0.266 (inactive); in experiment [3], -0.138 (inactive); in experiment [5], -0.345 (inactive); in experiment [6], 0.586 (inactive); in experiment [7], 0.159 (inactive). Besides, the figures for the z-score in experiment [8] and in experiment [9] were 0.374 (inactive) and -0.368, respectively. The composite z-score in experiment [4] was 0.59 (inactive); in experiment [10] it was -0.163.
Consider `O=C1O[C@@H](c2ccccc2)[C@@H](c2ccccc2)N2[C@@H](c3ccc(OCCO)cc3)[C@]3(C(=O)Nc4ccc(C#CC5(O)CCCCCC5)cc43)[C@@H](C(=O)Nc3nc4ccccc4s3)[C@H]12`, for which the z-score in experiment [1] was -0.369; in experiment [2], 1.28 (inactive); in [3] it was -0.0769 (inactive); in [5], 2.29 (inactive); in experiment [6] it was 2.45 (inactive); in [7] it was -0.27 (inactive). The z-score is 0.261 (inactive) in [8] and 0.519 in experiment [9]. Also, the results for the composite z-score in experiment [4] and in [10] were -0.263 (inactive) and 0.147, respectively.
Regarding `C=C(CCCC)/C(=C/C[C@H](OC(=O)c1ccncc1)c1ccccc1OCCO)c1cc(C(=O)OC)ccc1OC`, the z-score in [1] was -0.345; in experiment [2] it was 0.431 (inactive); in [3], 0.531 (inactive); in experiment [5], 0.297 (inactive); in experiment [6] it was -0.3 (inactive); in [7], 0.128 (inactive). For the same compound, the results for the z-score in experiment [8] and in experiment [9] were 0.0401 (inactive) and 1.09, respectively. For the same compound, the composite z-score in experiment [4] was -1.36 (inactive); in [10] it was -0.184.
As for `CC1CC/C=C\[C@H]2OC34C=CCN(C(C)(C)C)C(=O)[C@H]3N(CCCO)C(=O)[C@@H]4C2C(=O)O1` (stereo not given in full), the z-score in experiment [1] is -0.216; in experiment [2] it was 1 (inactive); in experiment [3], -0.32 (inactive); in experiment [5], 0.261 (inactive); in experiment [6] it was 0.0605 (inactive); in [7], -0.282 (inactive). Further, the results for the z-score in experiment [8] and in experiment [9] were -0.52 (inactive) and 0.276, respectively. Besides, the composite z-score in experiment [4] was -0.555 (inactive); in [10] it was -0.02.
